According to PubChem BioAssay (NCATS):
Results filed as inconclusive are left out. Active and inactive are the calls of the source. Calls follow the shape of the dose curve; as a rule, active = well fitted activation curve with a large enough effect in the signal ratio; inconclusive = small, poorly fitted or top-dose-only effect, or effect the other way, or a change in a side signal; inactive = flat fitted curve, though single readings scatter; the % refers to the signal ratio.

Assay: qHTS assay to identify small molecules that stimulate interleukin-8 (IL-8) secretion (AID 651758)
Settings: HTRF ratio (665/615); series mostly up to 92.2 µM
Outline: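 Secreted IL-8 measured by TR-FRET sandwich (cryptate and XL665 antibodies) from THP-1 cells exposed to compound overnight (16 hrs, 37 C).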

| SMILES | outcome |
| --- | --- |
| C/C=C/c1ccc(O)c(OC)c1 | inactive |
| NC(=O)c1ccccc1O | inactive |
